High-throughput results from PubChem BioAssay.
Most compounds without a hit are left out; they make up all but 22% or so of the library.
Pf growth 48h: Primary qHTS for delayed death inhibitors of the malarial parasite plastid, 48 hour incubation | P. falciparum luciferase growth in erythrocytes, 48 h | Potency, µM (titrated, usually from 28.7 µM), for the others: at the top dose activity change, negative = inhibition, actives largely listed as inhibitors | 5.9% of 310,000 active | AID 504832, 2011; further: potency means the concentration at half of the fitted maximal effect; on the % scale 0 is the no-effect control and ±100 the full control effect
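Read-out is firefly luciferase luminescence from an integrated reporter in P. falciparum, so falling signal marks reduced parasite growth. Infected erythrocytes were at 2% hematocrit and 0.1% parasitemia (final) in Albumax-supplemented RPMI 1640.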
Shiga inhibitor: A qHTS for Small Molecule Inhibitors of Shiga Toxin. Vero cells, Shiga toxin protein synthesis inhibition reporter. inhibition, % at 38.7 µM. 9.2% of 290,000 active; in the data active means inhibition mostly above about 28%, no sharp cut-off; inactive means mostly below about 43%; further: 0% is about no effect
CHX counter: Cycloheximide Counterscreen for Small Molecule Inhibitors of Shiga Toxin | cell reporter, cycloheximide protein synthesis inhibition counterscreen | 12% of 300,000 active | max response, % | AID 2314, 2010; in the data active means max response mostly above about 13%, no sharp cut-off; inactive means mostly below about 14%; further: read at 38.3 µM for the half of the compounds with a filed dose; 0% is about no effect
Pf growth 96h: Primary qHTS for delayed death inhibitors of the malarial parasite plastid, 96 hour incubation. Potency, µM (highest dose often 28.7 µM), for inactives: top-dose activity change, negative = inhibition, hits mostly inhibitors. AID 504834, 2011. P. falciparum luciferase reporter growth, 96 h. 6.9% of 320,000 active; further: potency means the concentration at half of the fitted maximal effect; on the % scale 0 is the no-effect control and ±100 the full control effect
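96 h incubation, 37 C, 5% CO2, of luciferase-reporter P. falciparum-infected RBCs (2% hematocrit, 0.05% parasitemia final) with test compounds; endpoint luminescence.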
LmPK inhibitor: qHTS Assay for Inhibitors of Leishmania Mexicana Pyruvate Kinase (LmPK); 0.37% of 290,000 active; purified LmPK, Kinase-Glo ATP luminescence, 1 h; Q27686; Potency, µM (doses to about 57.5 µM), inactives show at the highest dose activity change, negative = inhibition, most hits filed as inhibitors; AID 1721, 2009; further: potency means the concentration at half of the fitted maximal effect; on the % scale 0 is the no-effect control and ±100 the full control effect
Target sequence (Q27686 whole entry, looked up): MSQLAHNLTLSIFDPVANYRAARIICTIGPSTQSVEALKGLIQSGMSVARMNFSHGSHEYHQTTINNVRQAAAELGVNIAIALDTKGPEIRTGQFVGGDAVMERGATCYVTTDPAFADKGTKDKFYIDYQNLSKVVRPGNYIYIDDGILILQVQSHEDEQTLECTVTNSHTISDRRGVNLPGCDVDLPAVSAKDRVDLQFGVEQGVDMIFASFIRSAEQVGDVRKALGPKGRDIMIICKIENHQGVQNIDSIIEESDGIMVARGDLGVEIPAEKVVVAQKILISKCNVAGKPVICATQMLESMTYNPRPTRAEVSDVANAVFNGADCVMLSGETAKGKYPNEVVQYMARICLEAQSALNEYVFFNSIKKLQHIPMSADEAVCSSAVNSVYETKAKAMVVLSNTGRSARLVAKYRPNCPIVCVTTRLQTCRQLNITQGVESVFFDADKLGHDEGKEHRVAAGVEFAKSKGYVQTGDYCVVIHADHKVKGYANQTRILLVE
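Pyruvate kinase activity monitored as ATP production (luciferase luminescence). Conditions: 0.1 nM enzyme, 0.5 mM PEP, 0.1 mM ADP, 1 h, RT; normalized against uninhibited and no-enzyme wells.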
Numbers without * were called inactive; ? = inconclusive; · = no result shown. Unless noted, the call rests on the fitted dose curve; in most records, active means well fitted inhibition curve with a large enough effect; inconclusive means small, poorly fitted or top-dose-only effect, or another doubt; inactive means no such curve, though single readings can be large or run the other way.

SMILES | Pf growth 48h | Shiga inhibitor | CHX counter | Pf growth 96h | LmPK inhibitor
CN(C)CCCN(C(=O)c1ccco1)c1nc2ccc(Cl)cc2s1 | 0% | 19 | -5 | -16% | -1%
Cc1ccc(C)c(OCC(O)CN2CCCCC2C)c1 (centres undefined) | ? | -11 | -3 | 10µM* | -1%
CCC(C)n1c(SCC(=O)Nc2cc(C(C)(C)C)nn2-c2ccccc2)nc2ccccc2c1=O (centres undefined) | 10µM* | 15 | -2 | 5.9µM* | 1%
O=C(CSc1ncn[nH]1)Nc1ccc(Cl)c(Cl)c1 | -2% | 14 | -1 | · | 2%
CCOc1cc(N2CCOCC2)c(OCC)cc1NC(=O)COC(=O)/C=C/c1ccc(OC(F)F)cc1 | ? | · | · | 17% | ·
Cc1ccc(NS(=O)(=O)c2c(C)[nH]c(C)c2C(=O)N2CCCCC2)c(Br)c1 | 0% | -3 | 10 | 11% | 1%
CCOC(=O)[C@H](CCc1ccccc1)N[C@@H](C)C(=O)N1C(C(=O)O)C[C@@H]2CCC[C@@H]21 (some centres undefined) | -9% | · | · | 15% | ·
Cc1cccc2nc3ccccc3nc12 | 422% | 46 | 17* | -28% | 5%
COc1ccc(Cn2c(SC)nc3ccccc32)cc1[N+](=O)[O-] | -15% | -2 | -3 | ? | 6%
CC1CN=C(NCc2ccccc2Cl)S1 (centres undefined) | ? | 42* | 25* | ? | 0%
Cc1ccc(-c2nc(CS(=O)CC(=O)NCCN3CCCC3)c(C)o2)cc1 (centres undefined) | · | -16 | -6 | 28% | 8%
CCCS(=O)(=O)Nc1ccc2cn[nH]c2c1 | 2% | 20 | 12 | -3% | -2%
COc1ccccc1CN(C)C(=O)c1sccc1-c1ccccc1 | -13% | 19 | 10 | ? | -10%
CCCCCCNC(=O)Nc1ccccc1 | 1% | 61* | 44* | 8% | -5%
Cc1ccc(NC(=S)NC(C)(C)C)c([N+](=O)[O-])c1 | 19% | 25 | 26* | ? | 2%
O=C(CN1CCN(Cc2ccccc2Cl)CC1)N/N=C/c1ccco1 | 0% | 9 | -1 | 15% | 5%
O=C(NC1CCN(S(=O)(=O)c2cccc(Cl)c2)CC1)C1CCCCC1 | 3% | 14 | -1 | -2% | 4%
COc1ccc(CCNC(=O)COC(=O)CCC(=O)c2ccc(F)cc2)cc1OC | 0% | 13 | 2 | ? | 5%
CCOC(=O)CC(=O)CSc1ncnc2c1cnn2-c1ccccc1 | 4% | 81* | 58* | 4% | -1%
CN(C)N1C(N)=C(C#N)C(c2ccsc2)C2=C1CCCC2=O (centres undefined) | ? | -3 | -5 | 9.3µM* | 1%
Nc1c(C(O)(C(F)(F)F)C(F)(F)F)cc(C(O)(C(F)(F)F)C(F)(F)F)c2ccccc12 | 9.3µM* | 18 | -1 | ? | 6%
COc1cc(C(=O)Nc2ccc(C(=O)c3cccs3)cc2)cc(OC)c1OC | ? | -2 | 2 | 9.3µM* | -2%
Cc1ccc(OCCSCc2nnc(NC(=O)Nc3cccc(Cl)c3)s2)cc1 | 12µM* | -12 | -5 | ? | -1%
Cc1ccc(/C=C/C(=O)N2CCN(S(=O)(=O)c3ccc(C)c(C)c3)CC2)o1 | ? | -3 | -2 | 5.9µM* | 7%
O=C(CN1C(=O)c2cccnc2Oc2ccc(Cl)cc21)Nc1ccccc1F | ? | 14 | 13* | 7% | 3%
SMILES | Pf growth 48h | Shiga inhibitor | CHX counter | Pf growth 96h | LmPK inhibitor
COc1cccc(C(=O)Nc2ccc(Cl)c(C(F)(F)F)c2)c1 | -18% | 88* | 51* | ? | 4%
CC1(C)Cc2nc3sc4c(=O)n(Cc5ccccc5)cnc4c3cc2CS1 | 13% | 8 | -2 | 36% | 2%
Cc1ccccc1CS(=O)(=O)Cc1ccc(C(=O)NCCc2ccccc2)o1 | ? | 12 | 23* | -8% | 1%
CC(=O)Nc1nc(C)c(C(C)=O)s1 | · | -14 | -1 | 61% | 2%
COc1c(N2CCN(C(=S)Nc3ccc(F)cc3)C(C)C2)c(F)cc2c(=O)c(C(=O)O)cn(C3CC3)c12 (centres undefined) | ? | -6 | -2 | ? | -2%
Cc1ccc(CNC(=O)CCS(=O)(=O)c2cc(Br)cc3c2N(C(=O)C2CC2)CC3)o1 | 2.6µM* | -22 | 6 | 12µM* | 3%
CCC(=O)Nc1nc2cc(OC)ccc2s1 | 241% | 183* | 55* | -17% | -8%
CCc1c(C)nc(SCC(=O)N2CCCCC2C)[nH]c1=O (centres undefined) | -1% | 10 | 3 | 7.4µM* | 5%
CCN1CCCC1CNCc1cccc(OC)c1OCc1ccccc1 (centres undefined) | -26% | -5 | 3 | 12µM* | -1%
COc1cc(Cl)cc(/C=C/c2ccc3ccccc3n2)c1OC(C)=O | 15% | 97* | 84* | ? | -2%
COc1ccc(S(=O)(=O)CC(=O)c2cc3cccc(C)c3oc2=O)cc1 | ? | -3 | 7 | -21% | 4%
COc1cc(/C=N/NC(=S)Nc2cccc(S(=O)(=O)N(C)C)c2)ccc1O | 22% | 49* | 30* | ? | 3%
O=C1Nc2cc(C(F)(F)F)ccc2N2CCCCC12 (centres undefined) | · | 2 | -1 | 5% | 1%
Cc1cccc(C(=O)NNC(=O)C2CC2)c1 | 21% | -21 | -1 | 37% | -7%
CCOC(=O)/C(C#N)=C\c1cc(C)n(-c2ccccc2)c1C | 111% | 82* | 55* | 313% | 0%
C(=N\Nc1nc(Nc2ccccc2)nc(Nc2ccccc2)n1)/c1cccnc1 | 3.3µM* | 36 | 5 | -2% | 7%
c1ccc2c(NC3=NCCS3)cccc2c1 | -4% | 31 | 7 | 11% | 0%
CCN1C(=O)[C@@H]2Cc3c([nH]c4ccccc34)C(c3ccc(OC)cc3)N2C1=S (some centres undefined) | 15µM* | 32* | 21* | ? | 3%
Cc1ccc(C2C(C#N)=C(N)N(N(C)C)C3=C2C(=O)CCC3)cc1 (centres undefined) | -9% | -9 | -4 | -11% | -1%
O=C1Nc2ccc(Cl)cc2C(C#CC2CC2)(C(F)(F)F)O1 (centres undefined) | ? | 6 | -3 | ? | 0%
CC(C)C[C@H](NC(=O)c1nc[nH]c1C(=O)NCC(=O)OC(C)(C)C)C(=O)OC(C)(C)C | ? | 3 | -3 | ? | 4%
Cc1cccn2c(=O)c3cc(C(=O)N4CCCC(C)C4)sc3nc12 (centres undefined) | 33% | 25 | 19 | ? | 0%
O=C(Nc1ccc(S(=O)(=O)N2CCCCCC2)cc1)c1[nH]ncc1[N+](=O)[O-] | ? | 56* | 28* | ? | 5%
O=C(Nc1cccc([N+](=O)[O-])c1)c1ccc2c(c1)OCCO2 | 219% | 89* | 41* | ? | -12%
COc1ccccc1CNC(=O)CSc1ccccc1 | -29% | 50* | 19* | 26% | 1%
CCc1c(-c2ccccc2)nc2sc3c(c2c1N)CCCC3 | -11% | 64 | 19* | ? | 3%
CCOC(=O)/C=C/C(=O)OCC(=O)Nc1c(Cl)cccc1Cl | 13µM* | 7 | 11 | -29% | 7%
